According to PubChem BioAssay AID504432 (National Center for Advancing Translational Sciences (NCATS), 2011):
Records with an inconclusive call do not appear. Active and inactive are the calls of the source. Calls come from the whole dose curve; as a rule, active = well fitted inhibition curve with a large enough effect; inconclusive = small, poorly fitted or top-dose-only effect, or another doubt; inactive = flat fitted curve, though single readings scatter.

Test: Confirmation Concentration-Response Assay for lipid storage modulators: for probe SAR round 2
Conditions: Drosophila S3 cells, BODIPY lipid droplet fluorescence, 18-24 h
From the text: NIH Molecular Libraries Probe Production Centers Network [MLPCN] NIH Chemical Genomics Center [NCGC] MLPCN Grant: 1 R03 MH085686-01 Assay Submitter (PI): Beller, Mathias; Max-Planck-Institut fur Biophysikalische Chemie NCGC Assay Overview: Storing lipids as a reservoir for energy or the anabolism of elementary metabolites is a common feature of probably all cells and is conserved from bacteria to humans. The universal cellular lipid storage organelle is the so-called lipid storage droplet (LD). Although ubiquitous, LDs share a simple structure composed of a hydrophobic core that harbors the storage lipids, which is shielded by a droplet-specific phospholipid monolayer to which proteins are attached. […]
We dispensed 4 uL of cells at 1.25 x 10^6 cells/mL into LoBase Aurora COC 1,536-well plates (black walled, clear bottom) with a bottle-valve solenoid-based dispenser (Aurora) to obtain 5,000 cells/well. […] Fluorescence was detected by excitation of the fluorophores with a 488-nm laser on an Acumen Explorer (TTP Lab Tech). […] Cells were detected using channel 3 (575- 640 nm) with 5-um width and 100-um depth filters. The ratio of the total intensity in PMT channel 1 over total intensity of channel 3 was also calculated. […]

For `CCC/C=C/C/C=C/C=C/C=N/NN=O`, the Potency was 2.81 µM (active).
